The supplement of paper PMC11732987, “Enantioselective OTUD7B fragment discovery through chemoproteomics screening and high-throughput optimisation” (Communications Chemistry, 2025)

Tests used:
Assay in all cases: log2 ratio of Biotin-Ahx-Ub-VS probe labelling (fragment/DMSO); higher = less target engagement (more negative = stronger competition), active = hit call of the paper (q ≤ 0.05, log2 ratio ≤ -1)
Details in all cases: compound concentration: 200 uM; treatment time: 3 h
USP19 = biological target: T1, USP19 (UniProt O94966)
T1 sequence (whole entry): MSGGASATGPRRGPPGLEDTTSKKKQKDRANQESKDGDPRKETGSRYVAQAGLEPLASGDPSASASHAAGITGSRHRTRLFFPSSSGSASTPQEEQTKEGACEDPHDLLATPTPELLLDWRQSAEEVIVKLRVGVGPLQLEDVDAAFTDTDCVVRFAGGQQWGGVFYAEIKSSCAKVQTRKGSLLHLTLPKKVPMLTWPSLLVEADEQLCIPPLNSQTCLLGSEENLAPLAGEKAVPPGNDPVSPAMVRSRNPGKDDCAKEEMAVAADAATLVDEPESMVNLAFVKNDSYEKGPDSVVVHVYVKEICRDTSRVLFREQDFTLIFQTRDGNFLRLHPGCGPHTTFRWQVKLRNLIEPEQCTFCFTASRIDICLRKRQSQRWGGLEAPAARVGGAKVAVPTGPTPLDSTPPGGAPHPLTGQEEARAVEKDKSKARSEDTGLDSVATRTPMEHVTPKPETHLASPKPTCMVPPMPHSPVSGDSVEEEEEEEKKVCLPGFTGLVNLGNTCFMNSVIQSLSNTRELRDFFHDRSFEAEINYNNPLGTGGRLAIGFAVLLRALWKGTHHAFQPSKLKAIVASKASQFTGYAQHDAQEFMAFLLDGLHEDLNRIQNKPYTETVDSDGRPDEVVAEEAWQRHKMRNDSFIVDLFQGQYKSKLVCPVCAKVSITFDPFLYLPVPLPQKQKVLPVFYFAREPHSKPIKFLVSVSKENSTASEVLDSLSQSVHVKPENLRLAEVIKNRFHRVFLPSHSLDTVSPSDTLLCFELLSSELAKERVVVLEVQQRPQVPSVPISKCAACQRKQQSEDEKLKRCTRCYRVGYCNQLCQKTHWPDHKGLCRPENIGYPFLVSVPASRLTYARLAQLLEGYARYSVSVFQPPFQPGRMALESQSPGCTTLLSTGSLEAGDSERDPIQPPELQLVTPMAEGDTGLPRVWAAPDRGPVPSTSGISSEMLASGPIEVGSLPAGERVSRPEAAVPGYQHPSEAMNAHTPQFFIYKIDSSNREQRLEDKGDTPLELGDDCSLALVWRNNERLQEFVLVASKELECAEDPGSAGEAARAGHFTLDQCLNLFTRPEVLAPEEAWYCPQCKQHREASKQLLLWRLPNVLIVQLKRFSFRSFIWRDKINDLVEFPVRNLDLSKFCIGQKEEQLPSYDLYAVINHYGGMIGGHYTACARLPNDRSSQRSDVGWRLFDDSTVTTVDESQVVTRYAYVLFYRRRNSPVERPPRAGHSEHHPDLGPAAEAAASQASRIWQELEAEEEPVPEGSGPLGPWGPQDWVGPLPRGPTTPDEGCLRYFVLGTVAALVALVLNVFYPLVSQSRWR
Procedure, shortened: (§1)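 Each value is an average log2 ratio of fragment to vehicle, tested by unpaired t-test. The underlying Spectronaut label-free quantities were global-median-normalised, and only proteins with ≥2 unique peptides were included. Triplicate HEK293T lysate samples (495 µg) were exposed to fragment at 200 µM or vehicle for 3 h, then to Biotin-Ahx-Ub-VS at 0.5 µM final for 1 h, before NeutrAvidin enrichment of labelled DUBs, LysC and trypsin digestion, and diaPASEF LC-MS/MS.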

USP22 = biological target: T2, USP22 (UniProt Q9UPT9)
T2 sequence (whole entry): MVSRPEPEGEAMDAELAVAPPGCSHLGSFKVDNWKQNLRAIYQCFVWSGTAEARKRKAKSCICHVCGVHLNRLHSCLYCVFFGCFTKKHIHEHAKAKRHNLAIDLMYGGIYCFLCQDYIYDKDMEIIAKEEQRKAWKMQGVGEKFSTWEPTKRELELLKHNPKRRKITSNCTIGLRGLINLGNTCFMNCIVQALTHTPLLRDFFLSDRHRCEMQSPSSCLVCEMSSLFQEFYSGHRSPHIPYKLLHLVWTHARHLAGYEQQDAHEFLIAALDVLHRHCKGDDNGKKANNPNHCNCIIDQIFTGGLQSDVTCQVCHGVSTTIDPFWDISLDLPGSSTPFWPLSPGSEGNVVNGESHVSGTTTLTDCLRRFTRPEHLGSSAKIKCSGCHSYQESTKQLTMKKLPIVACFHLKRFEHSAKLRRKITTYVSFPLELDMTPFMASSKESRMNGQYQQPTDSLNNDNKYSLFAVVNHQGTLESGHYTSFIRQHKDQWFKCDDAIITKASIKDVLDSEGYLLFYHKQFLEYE
Procedure, shortened: as §1

USP24 = USP24 (UniProt Q9UPU5)
Procedure, shortened: as §1

USP25 = biological target: T3, USP25 (UniProt Q9UHP3)
T3 sequence (whole entry): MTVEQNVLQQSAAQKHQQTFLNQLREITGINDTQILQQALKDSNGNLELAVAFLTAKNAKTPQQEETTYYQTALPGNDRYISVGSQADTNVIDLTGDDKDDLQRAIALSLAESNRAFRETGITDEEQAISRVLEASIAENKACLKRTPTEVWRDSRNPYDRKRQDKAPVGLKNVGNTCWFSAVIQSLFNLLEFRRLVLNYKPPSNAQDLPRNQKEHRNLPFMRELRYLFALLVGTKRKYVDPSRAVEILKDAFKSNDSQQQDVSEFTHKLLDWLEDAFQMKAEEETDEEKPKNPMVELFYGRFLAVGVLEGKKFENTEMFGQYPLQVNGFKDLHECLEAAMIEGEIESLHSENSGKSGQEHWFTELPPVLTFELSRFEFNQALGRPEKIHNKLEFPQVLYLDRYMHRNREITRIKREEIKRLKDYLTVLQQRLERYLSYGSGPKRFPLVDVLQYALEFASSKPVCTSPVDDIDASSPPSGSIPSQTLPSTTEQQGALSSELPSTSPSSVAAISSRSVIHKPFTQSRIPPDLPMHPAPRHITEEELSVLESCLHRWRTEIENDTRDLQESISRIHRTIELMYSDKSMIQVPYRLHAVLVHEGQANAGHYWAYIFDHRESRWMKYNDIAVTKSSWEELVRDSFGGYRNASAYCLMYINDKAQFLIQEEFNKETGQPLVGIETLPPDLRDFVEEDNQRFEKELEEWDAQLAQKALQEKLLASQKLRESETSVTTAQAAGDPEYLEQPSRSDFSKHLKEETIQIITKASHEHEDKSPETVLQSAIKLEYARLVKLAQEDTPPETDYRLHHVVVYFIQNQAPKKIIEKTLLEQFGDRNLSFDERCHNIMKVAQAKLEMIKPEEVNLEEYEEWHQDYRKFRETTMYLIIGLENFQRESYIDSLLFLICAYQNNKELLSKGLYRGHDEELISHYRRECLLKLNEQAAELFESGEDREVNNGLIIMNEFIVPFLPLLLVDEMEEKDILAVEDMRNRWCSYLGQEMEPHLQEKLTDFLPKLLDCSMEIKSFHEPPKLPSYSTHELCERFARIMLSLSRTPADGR
Procedure, shortened: as §1

USP28 = biological target: T4, USP28 (UniProt Q96RU2)
T4 sequence (whole entry): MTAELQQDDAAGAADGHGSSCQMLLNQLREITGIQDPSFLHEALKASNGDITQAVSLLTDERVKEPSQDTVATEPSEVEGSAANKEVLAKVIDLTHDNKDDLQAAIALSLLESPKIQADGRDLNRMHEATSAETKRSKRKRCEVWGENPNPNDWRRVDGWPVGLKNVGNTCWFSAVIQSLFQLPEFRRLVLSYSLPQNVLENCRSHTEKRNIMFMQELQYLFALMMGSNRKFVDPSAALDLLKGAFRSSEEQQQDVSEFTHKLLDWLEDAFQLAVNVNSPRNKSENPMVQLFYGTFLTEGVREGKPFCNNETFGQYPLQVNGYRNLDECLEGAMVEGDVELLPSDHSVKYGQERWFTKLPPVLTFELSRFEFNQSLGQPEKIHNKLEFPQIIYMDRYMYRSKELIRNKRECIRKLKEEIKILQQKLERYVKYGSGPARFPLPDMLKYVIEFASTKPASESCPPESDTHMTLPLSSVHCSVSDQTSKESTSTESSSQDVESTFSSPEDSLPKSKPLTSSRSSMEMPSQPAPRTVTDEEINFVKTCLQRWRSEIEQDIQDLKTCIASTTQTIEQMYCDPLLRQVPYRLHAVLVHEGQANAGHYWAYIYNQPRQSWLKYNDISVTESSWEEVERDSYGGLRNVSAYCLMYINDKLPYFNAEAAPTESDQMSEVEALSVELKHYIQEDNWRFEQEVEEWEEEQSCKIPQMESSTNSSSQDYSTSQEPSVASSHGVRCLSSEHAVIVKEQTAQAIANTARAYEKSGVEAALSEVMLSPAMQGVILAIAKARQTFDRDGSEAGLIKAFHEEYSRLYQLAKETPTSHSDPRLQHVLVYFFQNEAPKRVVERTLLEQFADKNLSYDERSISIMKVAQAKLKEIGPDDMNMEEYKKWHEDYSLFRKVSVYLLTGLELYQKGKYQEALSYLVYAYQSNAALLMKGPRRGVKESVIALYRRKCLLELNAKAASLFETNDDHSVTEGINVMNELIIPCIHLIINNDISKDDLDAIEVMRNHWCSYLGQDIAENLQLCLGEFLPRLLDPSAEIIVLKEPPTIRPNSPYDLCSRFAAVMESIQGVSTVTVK
Procedure, shortened: as §1

Measured: log2 ratio of Biotin-Ahx-Ub-VS probe labelling

Chain of USP24 (Q9UPU5 whole entry): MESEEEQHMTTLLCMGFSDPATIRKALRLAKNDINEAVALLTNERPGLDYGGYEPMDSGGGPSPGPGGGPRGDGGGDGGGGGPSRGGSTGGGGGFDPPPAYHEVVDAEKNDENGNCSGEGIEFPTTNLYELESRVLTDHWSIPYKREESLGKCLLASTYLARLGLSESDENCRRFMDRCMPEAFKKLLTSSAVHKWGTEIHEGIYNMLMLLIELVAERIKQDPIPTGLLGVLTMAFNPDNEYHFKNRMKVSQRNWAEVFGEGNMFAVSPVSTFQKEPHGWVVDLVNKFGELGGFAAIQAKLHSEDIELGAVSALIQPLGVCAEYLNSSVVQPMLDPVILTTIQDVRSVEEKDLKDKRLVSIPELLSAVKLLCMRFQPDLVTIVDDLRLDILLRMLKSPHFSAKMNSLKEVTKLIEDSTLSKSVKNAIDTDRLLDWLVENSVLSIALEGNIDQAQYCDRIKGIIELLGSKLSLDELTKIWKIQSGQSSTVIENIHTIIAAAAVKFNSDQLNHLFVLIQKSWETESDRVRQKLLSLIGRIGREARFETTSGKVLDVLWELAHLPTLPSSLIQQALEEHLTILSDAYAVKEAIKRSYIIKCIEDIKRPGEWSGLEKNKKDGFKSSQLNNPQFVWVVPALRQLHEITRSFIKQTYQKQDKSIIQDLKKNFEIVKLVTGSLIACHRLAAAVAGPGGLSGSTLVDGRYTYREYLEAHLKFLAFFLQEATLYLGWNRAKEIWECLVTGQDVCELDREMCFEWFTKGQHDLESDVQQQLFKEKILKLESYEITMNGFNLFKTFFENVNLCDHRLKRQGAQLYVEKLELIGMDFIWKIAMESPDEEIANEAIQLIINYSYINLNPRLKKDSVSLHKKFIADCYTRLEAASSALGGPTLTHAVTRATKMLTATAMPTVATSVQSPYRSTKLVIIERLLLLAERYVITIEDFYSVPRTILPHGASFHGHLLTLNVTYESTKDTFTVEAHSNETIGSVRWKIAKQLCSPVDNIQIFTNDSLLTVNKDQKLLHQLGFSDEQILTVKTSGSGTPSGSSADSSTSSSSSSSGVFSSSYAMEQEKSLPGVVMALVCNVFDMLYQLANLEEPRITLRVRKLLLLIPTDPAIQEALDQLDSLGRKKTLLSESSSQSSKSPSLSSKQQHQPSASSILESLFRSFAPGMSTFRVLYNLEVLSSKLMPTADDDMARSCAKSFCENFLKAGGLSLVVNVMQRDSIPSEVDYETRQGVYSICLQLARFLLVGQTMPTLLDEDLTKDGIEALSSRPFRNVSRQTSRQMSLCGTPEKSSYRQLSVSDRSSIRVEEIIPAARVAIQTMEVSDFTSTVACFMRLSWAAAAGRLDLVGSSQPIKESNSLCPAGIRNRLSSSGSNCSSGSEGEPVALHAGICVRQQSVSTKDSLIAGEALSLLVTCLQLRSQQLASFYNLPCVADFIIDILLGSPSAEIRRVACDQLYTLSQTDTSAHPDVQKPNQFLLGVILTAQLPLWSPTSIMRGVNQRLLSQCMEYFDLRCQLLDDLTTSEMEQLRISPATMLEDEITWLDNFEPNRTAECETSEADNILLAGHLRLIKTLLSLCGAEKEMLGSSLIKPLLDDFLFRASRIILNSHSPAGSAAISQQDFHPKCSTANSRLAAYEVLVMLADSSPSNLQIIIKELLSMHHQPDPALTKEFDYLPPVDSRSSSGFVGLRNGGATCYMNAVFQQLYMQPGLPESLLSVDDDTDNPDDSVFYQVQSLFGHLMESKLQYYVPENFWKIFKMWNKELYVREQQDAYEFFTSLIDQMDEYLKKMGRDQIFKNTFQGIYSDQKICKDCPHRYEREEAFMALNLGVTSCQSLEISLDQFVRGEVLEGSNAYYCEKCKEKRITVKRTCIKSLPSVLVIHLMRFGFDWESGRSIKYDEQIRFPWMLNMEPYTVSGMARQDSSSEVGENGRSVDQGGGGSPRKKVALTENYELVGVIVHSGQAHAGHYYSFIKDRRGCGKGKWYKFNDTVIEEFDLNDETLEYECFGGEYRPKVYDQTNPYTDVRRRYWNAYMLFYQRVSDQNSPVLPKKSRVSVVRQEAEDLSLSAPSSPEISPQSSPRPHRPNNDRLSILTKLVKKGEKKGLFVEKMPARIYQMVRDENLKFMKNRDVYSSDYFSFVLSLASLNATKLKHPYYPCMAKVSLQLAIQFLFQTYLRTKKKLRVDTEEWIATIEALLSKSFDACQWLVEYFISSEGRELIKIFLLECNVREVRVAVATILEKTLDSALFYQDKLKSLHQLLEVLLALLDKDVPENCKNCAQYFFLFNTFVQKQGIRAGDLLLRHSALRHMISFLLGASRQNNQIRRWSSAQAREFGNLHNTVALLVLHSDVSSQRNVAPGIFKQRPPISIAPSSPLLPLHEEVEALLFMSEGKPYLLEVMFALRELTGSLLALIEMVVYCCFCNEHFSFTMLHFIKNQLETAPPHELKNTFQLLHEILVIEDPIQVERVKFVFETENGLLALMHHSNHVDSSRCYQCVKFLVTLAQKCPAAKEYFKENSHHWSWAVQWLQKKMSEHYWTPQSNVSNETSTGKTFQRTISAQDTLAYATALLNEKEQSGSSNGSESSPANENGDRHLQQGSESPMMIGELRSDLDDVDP

CC(=O)C1CCCCN1C(=O)CCl (stereo not given)
inactive: USP19 -0.14 | USP22 0.0806 | USP24 0.0726 | USP25 0.106 | USP28 -0.2
